About 2,000 (36%) of roughly 5,500 compounds were called active. Roughly 18% stayed inconclusive and do not appear here. Rule as the data show it: active = normalized growth mostly below about 0.91 (no sharp cut-off); inconclusive = no clear call, values can overlap the other calls; inactive = mostly above about 0.92. Some of the results follow.
Assay: chemical genetic growth profiling, strain panel (AID 1159580);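 also: tested at 20 µM; growth read once vehicle control cultures reached saturation at 30 °C; 1 = growth at the plate median or of vehicle wells; lower values mean less growth of the strain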
Conditions: growth OD

Measured: normalized growth

CC(C)(Oc1ccc(Cl)cc1)C(=O)O
inactive: S. cerevisiae deletion strains, locus YJR075W, strain HOC1, stronger effect = lower value 0.992 | S. cerevisiae deletion strains, locus YKL009W, strain mrt4, stronger effect = lower value 0.983 | S. cerevisiae deletion strains, locus YKL068W, stronger effect = lower value 0.967 | S. cerevisiae deletion strains, locus YKL085W, strain MDH1 (second series), stronger effect = lower value 0.981 | S. cerevisiae deletion strains, locus YKL085W, strain MDH1, stronger effect = lower value 0.981 | S. cerevisiae deletion strains, locus YKL160W, strain elf1, stronger effect = lower value 1.02 | S. cerevisiae deletion strains, locus YKL190W, strain CNB1, stronger effect = lower value 0.996 | S. cerevisiae deletion strains, locus YKR001C, strain vps1, stronger effect = lower value 0.973 | S. cerevisiae deletion strains, locus YKR026C, strain gcn3, stronger effect = lower value 1 | S. cerevisiae deletion strains, locus YKR091W, strain srl3, stronger effect = lower value 0.999 | S. cerevisiae deletion strains, locus YLL001W, strain dnm1, stronger effect = lower value 1 | S. cerevisiae deletion strains, locus YLL026W, stronger effect = lower value 1.01 | S. cerevisiae deletion strains, locus YLL041C, strain sdh2, stronger effect = lower value 0.996 | S. cerevisiae deletion strains, locus YLR027C, strain aat2, stronger effect = lower value 1.01 | S. cerevisiae deletion strains, locus YLR039C, strain RIC1, stronger effect = lower value 0.967 | S. cerevisiae deletion strains, locus YLR058C, strain SHM2, stronger effect = lower value 0.994 | S. cerevisiae deletion strains, locus YLR102C, strain apc9, stronger effect = lower value 0.987 | S. cerevisiae deletion strains, locus YLR221C, strain rsa3, stronger effect = lower value 0.981 | S. cerevisiae deletion strains, locus YLR258W, strain gsy2, stronger effect = lower value 1.03 | S. cerevisiae deletion strains, locus YLR262C, strain YPT6 (second series), stronger effect = lower value 1 | S. cerevisiae deletion strains, locus YLR262C, strain YPT6, stronger effect = lower value 0.948 | S. cerevisiae deletion strains, locus YLR268W, strain sec22, stronger effect = lower value 0.927 | S. cerevisiae deletion strains, locus YLR320W, strain mms22, stronger effect = lower value 0.98 | S. cerevisiae deletion strains, locus YLR330W, strain CHS5, stronger effect = lower value 0.985 | S. cerevisiae deletion strains, locus YLR342W, strain FKS1 (second series), stronger effect = lower value 1.06 | S. cerevisiae deletion strains, locus YLR342W, strain FKS1, stronger effect = lower value 1.03 | S. cerevisiae deletion strains, locus YLR357W, strain rsc2, stronger effect = lower value 1.03 | S. cerevisiae deletion strains, locus YLR370C, strain arc18, stronger effect = lower value 1.02 | S. cerevisiae deletion strains, locus YLR371W, strain rom2, stronger effect = lower value 0.98 | S. cerevisiae deletion strains, locus YLR384C, strain iki3, stronger effect = lower value 0.991 | S. cerevisiae deletion strains, locus YLR418C, strain cdc73, stronger effect = lower value 1 | S. cerevisiae deletion strains, locus YML016C, strain PPZ1, stronger effect = lower value 0.995 | S. cerevisiae deletion strains, locus YML032C, strain rad52, stronger effect = lower value 0.958 | S. cerevisiae deletion strains, locus YML120C, strain ndi1, stronger effect = lower value 0.983 | S. cerevisiae deletion strains, locus YML124C, strain tub3, stronger effect = lower value 0.99 | S. cerevisiae deletion strains, locus YMR058W, strain fet3, stronger effect = lower value 1.01 | S. cerevisiae deletion strains, locus YMR078C, strain ctf18, stronger effect = lower value 0.978 | S. cerevisiae deletion strains, locus YMR125W, strain sto1, stronger effect = lower value 1.05 | S. cerevisiae deletion strains, locus YMR129W, stronger effect = lower value 1.02 | S. cerevisiae deletion strains, locus YMR205C, strain PFK2, stronger effect = lower value 0.991 | S. cerevisiae deletion strains, locus YMR223W, strain ubp8, stronger effect = lower value 1.03 | S. cerevisiae deletion strains, locus YMR231W, strain pep5, stronger effect = lower value 0.999 | S. cerevisiae deletion strains, locus YMR263W, strain SAP30, stronger effect = lower value 0.985 | S. cerevisiae deletion strains, locus YMR307W, strain GAS1, stronger effect = lower value 1.09 | S. cerevisiae deletion strains, locus YNL067W, strain RPL9B, stronger effect = lower value 0.977 | S. cerevisiae deletion strains, locus YNL071W, strain lat1, stronger effect = lower value 1.02 | S. cerevisiae deletion strains, locus YNL128W, strain TEP1, stronger effect = lower value 0.996 | S. cerevisiae deletion strains, locus YNL153C, strain GIM3, stronger effect = lower value 0.979 | S. cerevisiae deletion strains, locus YNL209W, strain ssb2, stronger effect = lower value 1.02 | S. cerevisiae deletion strains, locus YNL233W, strain BNI4, stronger effect = lower value 0.994 | S. cerevisiae deletion strains, locus YNL248C, strain rpa49, stronger effect = lower value 1.05 | S. cerevisiae deletion strains, locus YNL250W, strain rad50, stronger effect = lower value 0.985 | S. cerevisiae deletion strains, locus YNL271C, strain bni1, stronger effect = lower value 0.983 | S. cerevisiae deletion strains, locus YNL298W, strain CLA4, stronger effect = lower value 0.963 | S. cerevisiae deletion strains, locus YNL307C, strain MCK1, stronger effect = lower value 0.976 | S. cerevisiae deletion strains, locus YNL322C, strain KRE1 (second series), stronger effect = lower value 0.996 | S. cerevisiae deletion strains, locus YNL322C, strain KRE1, stronger effect = lower value 0.995 | S. cerevisiae deletion strains, locus YNR049C, strain mso1, stronger effect = lower value 1.01 | S. cerevisiae deletion strains, locus YNR052C, strain pop2, stronger effect = lower value 0.98 | S. cerevisiae deletion strains, locus YOL006C, strain TOP1, stronger effect = lower value 0.941 | S. cerevisiae deletion strains, locus YOL012C, strain htz1 0.835 | S. cerevisiae deletion strains, locus YOL147C, strain pex11, stronger effect = lower value 0.987 | S. cerevisiae deletion strains, locus YOR001W, strain rrp6, stronger effect = lower value 0.962 | S. cerevisiae deletion strains, locus YOR061W, strain CKA2, stronger effect = lower value 0.995 | S. cerevisiae deletion strains, locus YOR069W, strain VPS5, stronger effect = lower value 0.991 | S. cerevisiae deletion strains, locus YOR070C, strain gyp1, stronger effect = lower value 1.01 | S. cerevisiae deletion strains, locus YOR080W, strain dia2, stronger effect = lower value 1.01 | S. cerevisiae deletion strains, locus YOR083W, strain WHI5, stronger effect = lower value 0.985 | S. cerevisiae deletion strains, locus YOR106W, strain vam3, stronger effect = lower value 1.04 | S. cerevisiae deletion strains, locus YOR136W, strain idh2, stronger effect = lower value 0.989 | S. cerevisiae deletion strains, locus YOR144C, strain elg1, stronger effect = lower value 0.982 | S. cerevisiae deletion strains, locus YOR184W, strain ser1, stronger effect = lower value 0.964 | S. cerevisiae deletion strains, locus YOR265W, strain rbl2, stronger effect = lower value 1.01 | S. cerevisiae deletion strains, locus YOR270C, strain vph1, stronger effect = lower value 1.09 | S. cerevisiae deletion strains, locus YOR290C, strain snf2, stronger effect = lower value 1.03 | S. cerevisiae deletion strains, locus YOR316C, strain cot1, stronger effect = lower value 0.962 | S. cerevisiae deletion strains, locus YPL051W, strain arl3, stronger effect = lower value 1.04 | S. cerevisiae deletion strains, locus YPL055C, strain LGE1, stronger effect = lower value 0.996 | S. cerevisiae deletion strains, locus YPL078C, strain atp4, stronger effect = lower value 1.05 | S. cerevisiae deletion strains, locus YPL106C, strain sse1, stronger effect = lower value 1.06 | S. cerevisiae deletion strains, locus YPL240C, strain hsp82, stronger effect = lower value 1 | S. cerevisiae deletion strains, locus YPL241C, strain CIN2, stronger effect = lower value 0.994 | S. cerevisiae deletion strains, locus YPR119W, strain clb2, stronger effect = lower value 0.971 | S. cerevisiae deletion strains, locus YPR141C, strain kar3, stronger effect = lower value 0.982 | S. cerevisiae deletion strains, locus YPR163C, strain tif3, stronger effect = lower value 0.975 | S. cerevisiae deletion strains, locus YPR167C, strain met16, stronger effect = lower value 0.966 | S. cerevisiae deletion strains, strain wtn01, stronger effect = lower value 0.955 | S. cerevisiae strains, strain wild type, stronger effect = lower value 0.995

Reference: PubChem BioAssay AID1159580 (chemical genetic matrix, 2015)
